A selection: hits, their analogues and other compounds. The true share with any hit is near 6.5%.
FMDV inh: High Throughput Screening for Foot and Mouth Disease Virus Antivirals; FMDV antiviral cell-based qHTS; actives 1.2% (n = 410,000); Potency, µM (series often up to 57.9 µM), for inactives: top-dose activity change, negative = inhibition, usual class: inhibitors; AID 1159524, 2015; calls by dose curve; tested in HEK293T cells; note: read-out not given here; potency is the fitted concentration of half-maximal effect; nearly all actives have a fitted effect of over 45% in size
HCMV inh: qHTS Assay for inhibitors of the human cytomegalovirus (HCMV) | actives 4.5% (n = 410,000) | activity change, negative = inhibition, % at 57.5 µM | HFF cells, HCMV-luciferase reporter, 72 h; stronger effect = lower value; in the data active = activity change below about -60%; inconclusive = no clear call, values can overlap the other calls; inactive = above about -39%
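Human foreskin fibroblasts infected with luciferase-reporter HCMV at MOI 1 PFU/cell, compounds at two doses. Luciferase measured 72 h post infection; normalized to buffer-only basal and Salinomycin (10uM) controls.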
LASV entry inh: qHTS for Inhibitors of binding or entry into cells for Lassa Virus; AID 540256, 2011; Potency, µM (series often up to 37.9 µM), for inactives: at the highest dose activity change, negative = inhibition, most hits filed as inhibitors; actives 1.2% (n = 300,000); Lassa virus pseudotype entry inhibition, cell reporter; calls by dose curve; tested in HEK293 cells; note: potency is the fitted concentration of half-maximal effect; nearly all actives have a fitted effect of over 50% in size
Vaccinia Venus: qHTS for Stage-Specific Inhibitors of Vaccinia Orthopoxvirus: Venus Reporter Primary qHTS | Vaccinia virus Venus reporter expression, fluorescence | Potency, µM (highest dose often 36.5 µM), inactives show at the highest dose activity change, negative = inhibition, hits mostly inhibitors | actives 0.46% (n = 330,000); calls by dose curve; tested in A549 cells; note: potency is the fitted concentration of half-maximal effect; nearly all actives have a fitted effect of over 30% in size
MARV entry inh: qHTS for inhibitors of binding or entry into cells for Marburg Virus; Marburg virus pseudotyped entry inhibition, cell reporter; Potency, µM (series often up to 37.8 µM), for the others: at the top dose activity change, negative = inhibition, actives largely listed as inhibitors; actives 1.8% (n = 300,000); calls by dose curve; tested in HEK293 cells; note: potency is the fitted concentration of half-maximal effect
VACV mCherry inh: qHTS for Stage-Specific Inhibitors of Vaccinia Orthopoxvirus: mCherry Reporter Primary qHTS | Vaccinia virus mCherry reporter infection, fluorescence | Potency, µM (doses to about 36.5 µM), for the others: at the highest dose activity change, negative = inhibition, hits mostly inhibitors | actives 0.63% (n = 310,000); calls by dose curve; tested in A549 cells; note: potency is the fitted concentration of half-maximal effect; nearly all actives have a fitted effect of over 35% in size
Active calls of the source: *; i = inactive; ? = inconclusive; · = not tested or not shown; [ ] = dose if it differs, or a comment. % is set by controls: 0 for no effect and ±100 for the full control effect.

SMILES	FMDV inh	HCMV inh	LASV entry inh	Vaccinia Venus	MARV entry inh	VACV mCherry inh
CC(=O)OCCN1c2ccccc2Sc2cnccc21	-9%	?	·	-15%	·	i
Cc1c(Cl)cccc1NC(=S)NCc1cccs1	18%	-80*	-18%	·	-9%	·
COC(=O)C1(C(F)(F)F)N=C(C(F)(F)F)Nc2ccc(Cl)cc21 (stereo not given)	-16%	-102*	5%	-9%	10%	-13%
OC(COc1ccc(CNCCc2ccccc2F)cc1)CN1CCCCC1 (stereo not given)	-10%	-33	?	·	2.3µM*	·
CN(Cc1cccs1)c1nc(-c2cccnc2)nc2ccccc12	32µM*	-23	-17%	-19%	?	-15%
COC(=O)c1ccc(/C=N/OCC(=O)NCc2ccc(F)cc2)cc1	-7%	-37	-18%	-9%	-1%	-4%
COc1cccc(/C(O)=C2\C(=O)C(=O)N(c3ccccn3)C2c2ccccc2OC)c1 (stereo not given)	9%	15	5%	-10%	1%	-23%
Cc1cc(C(=O)OCC(N)=O)c(C)n1-c1ccccc1	21%	70	2%	-12%	-2%	i
COc1ccccc1C(=O)Nc1nnc(-c2ccco2)s1	·	44	-25%	-4%	?	-13%
CCCCOC(=O)c1ccc(-n2nnc3c(sc4nc(C)cc(C)c43)c2=O)cc1	20%	85	5%[46.1 µM]	-8%	7%[46.1 µM]	-6%
CCCCNc1nc(-c2ccccc2)c(C(=O)OCC)cc1C#N	-15%	-3	11µM*	-29%	?	·
S=C(Nc1ccccn1)Nc1ccccc1Cl	41%	-83*	-12%	-8%	9%[46.1 µM]	i
COCCN(C(=O)COC(=O)CCOc1cc(C)ccc1C)c1c(N)n(Cc2ccccc2)c(=O)[nH]c1=O	-26%	2	0%	-11%	2%	-29%
COc1ccc(Cl)cc1S(=O)(=O)NCc1ccc2c(c1)CCN2C(=O)c1cccc(C)c1	19%	-87*	?	-8%[7.34 µM]	·	-14%[7.34 µM]
CN(CC1COCCO1)C(=O)c1cnn(-c2ncc3c(n2)-c2ccccc2CC3)c1C1CC1 (stereo not given)	35%	·	·	-28%	·	?
Cc1ccc(C(=O)N(Cc2cc3cc4c(cc3nc2N2CCOCC2)CCC4)CC2CCCO2)s1 (stereo not given)	14%	·	·	-4%	·	-6%
CCOc1ccc(-c2cn(-c3ccccc3OC)c(=S)[nH]2)cc1	-7%	-80*	-17%[46.1 µM]	-18%	?	-28%
COc1ccc(NC(=O)CN2C(=O)C(c3ccc(C(C)(C)C)cc3)=NC2(C)C)cc1Cl	11%	-8	14%[46.1 µM]	-11%	10%[46.1 µM]	-19%
CCOc1ccc(CN2CCCC(C(=O)c3ccccc3OC)C2)cc1 (stereo not given)	-4%	-8	?	-17%	8.9µM*	?
CC(=O)Nc1cc(-c2cccc(C(=O)NCCN(C)C)c2)cn2c(-c3ccccc3)cnc12	7%	-10	·	?	·	?
COC(=O)CC=C1c2ccccc2[C@@H](NC(=O)OC)[C@@H]1C	·	·	·	·	20%[14.2 µM]	·
Cn1nccc1NC(=O)Nc1cccc(Cl)c1Cl	-9%	?	-28%	-1%	?	i
CCN(CC)S(=O)(=O)c1cc(NC(=O)C(C)N2CC=C(c3ccccc3)CC2)ccc1C (stereo not given)	?	-30	16µM*	-29%	?	?
O=[N+]([O-])c1ccc(Cl)c(S(=O)(=O)/N=C(/c2ccccc2)N2CCOCC2)c1	-8%	-105*	?	-1%	3%[46.1 µM]	?
C/C(=N\NC(=O)c1cccc2ccccc12)c1ccccn1	-6%	-96*	7.9µM*	-10%	?	?
SMILES	FMDV inh	HCMV inh	LASV entry inh	Vaccinia Venus	MARV entry inh	VACV mCherry inh
CCCOc1ccc(-c2c(=O)n(OCc3ccc([N+](=O)[O-])cc3)c3ccccc3[n+]2[O-])cc1	-2%	23	?	0%	-3%	-11%
COC(=O)c1c(-c2ccc(Cl)cc2)noc1N1CCN(c2cccc(OC)c2)CC1	?	-72*	12%[46.1 µM]	-23%	·	-11%
COc1ccc(C)cc1NC(=O)CN1C(=O)c2ccccc2S1(=O)=O	-14%	-60*	·	6%	·	1%
Cc1nn(-c2ccccc2)c(Cl)c1C(=O)N1CCN(c2ncnc3c2cnn3-c2ccccc2)CC1	6.3µM*	-105*	13µM*	?	13µM*	·
O=C(COc1cccc(Cl)c1)N1CCC(c2nc3ccccc3o2)CC1	-16%	61	-21%[46.1 µM]	-13%	2%[46.1 µM]	1%
O=C1[C@H]2[C@@H]3[C@@H](O)[C@H](O)CC(=NOCc4ccccc4)[C@H]3CC[C@H]2C(=O)N1C[C@@H]1CCCO1	·	·	·	·	-7%[14.2 µM]	·
COc1ccccc1Nc1c2ccccc2nc2ccccc12	?	-99*	?	?	?	11µM*
Cc1cc2c(cc1S(=O)(=O)NCc1ccccc1Cl)OCC(=O)N2	64%	-1	-1%[46.1 µM]	-6%	·	-3%
Cc1ccc(-c2c(C)n3c4c(=O)n(C)c(=O)n(C)c4nc3n2CCCO)cc1	11µM*	-73*	8.9µM*	-26%	?	-25%
CC(O)(c1ccc(Cl)cc1)C(c1ccccc1)c1ccccn1 (stereo not given)	-29%	13	6%	-6%	-10%	i
O=C(c1cc(COc2ccc(F)cc2Cl)on1)N1CCC(OCc2cccnc2)CC1	-14%	-68*	-4%	-4%	-3%[46.1 µM]	-8%
COc1ccc(C(=O)NCCn2cc(SCC(=O)Nc3ccc(F)cc3)c3ccccc32)cc1	?	0	-28%[46.1 µM]	-22%	-22%[46.1 µM]	-20%
O=C(Nc1ccncc1)Nc1ccc(Cl)cc1	7%	-72*	5%[46.1 µM]	-15%	3%[46.1 µM]	i
CO/N=C/C(=N\Nc1ccc(OC)cc1)C(=O)c1ccc(OC)cc1	-22%	-37	11µM*	-14%	?	·
COc1cc(OC)c(C=CC(=O)c2ccccc2O)c(OC)c1	41%	-64*	17%	?	?	?
O=C(NNC(=O)c1ccc(=O)[nH]c1)c1ccc(NS(=O)(=O)c2cccs2)cc1	0%	25	·	·	·	·
Cc1ccc2c(c1)c1ncnc(N3CCN(c4ccccc4)CC3)c1n2C	20µM*	87	?	-9%	0%	·
CC=COC(=O)N[C@@H](c1ccccc1)[C@]1(C(=O)OCC)CCCC1=O	·	·	·	·	2%[14.2 µM]	·
FC(F)(F)Oc1ccccc1C(c1nnnn1Cc1ccccc1)N1CCN(C/C=C/c2ccccc2)CC1 (stereo not given)	-11%	-24	·	-7%	·	9%
